Reference: the supplement of paper PMC6555819

What was measured:
Experiment in all cases: PBM binding z-score (relative to random genomic background probes); higher = stronger binding; sequences stand for … in GC…GCGATTGACAGCGTAGAATGAAGG
[1] = system: PPARg:RXRa DBDmut IVT, anti-RXR (DBD mutation: RXRa K156A/R161A, NR concentration 270 nM, RXRa partner concentration 90 nM)
Method in brief: (§1)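 Custom Agilent 4×180K protein-binding microarrays carried double-stranded probes. Their 34-nt variable regions held direct-repeat seeds, single-nucleotide variants, half-site ablations and random human genomic background sequences. Arrays were incubated 1 h with ligand-free nuclear receptor dimers in PBS pH 7.4, 2% milk, 0.02% Triton X-100, 1 mM DTT, 0.2 mg/mL BSA and 0.4 mg/ml salmon testes DNA. Antibodies against each partner (one per run) detected binding, and scanned fluorescence was regression-normalized. Binding z-scores use random background probes as reference.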

[2] = system: PPARg:RXRa IVT, anti-PPARg (NR concentration 270 nM, RXRa partner concentration 90 nM)
Method in brief: as §1

[3] = system: PPARg DBDmut:RXRa IVT, anti-PPARg (DBD mutation: PPARg1 K132A/R137A, NR concentration 270 nM, RXRa partner concentration 90 nM)
Method in brief: as §1

[4] = system: PPARg DBDmut IVT, anti-PPARg (DBD mutation: PPARg1 K132A/R137A, NR concentration 270 nM)
Method in brief: as §1

[5] = system: PPARg homodimer (NR concentration 180 nM)
Method in brief: as §1

[6] = system: PXR:RXRa (NR concentration 270 nM, RXRa partner concentration 90 nM)
Method in brief: as §1

[7] = system: PXR homodimer (NR concentration 270 nM)
Method in brief: as §1

[8] = system: RARa:RXR (NR concentration 270 nM, RXRa partner concentration 90 nM)
Method in brief: as §1

[9] = system: RARa homodimer (NR concentration 270 nM)
Method in brief: as §1

[10] = system: RARb:RXRa (NR concentration 270 nM, RXRa partner concentration 90 nM)
Method in brief: as §1

Sequence	PBM binding z-score [1]	PBM binding z-score [2]	PBM binding z-score [3]	PBM binding z-score [4]	PBM binding z-score [5]	PBM binding z-score [6]	PBM binding z-score [7]	PBM binding z-score [8]	PBM binding z-score [9]	PBM binding z-score [10]
CGTCAAAATTCAAGGTAACGTAACAGAAAGCAGC	0.000306	0.704	0.815	0.761	0.474	-0.0296	0.268	0.363	0.932	0.208
CCTACTCGGCCATCAGGTCATTGATATCAACGTT	2.58	2.67	0.141	-0.00439	2.27	2.02	1.21	2.36	1.12	2.29
TCAGACCGGTGAAGGTAACTCAGGTACGCAGTCG	1.9	0.032	-0.824	-0.847	-0.31	0.238	-0.147	0.303	-0.254	0.335
ATCTCTAGGTAAAACTCAGTTCAGTGAAGAACGC	2.63	1.95	0.847	0.779	1.22	1.7	1.99	0.609	1.49	0.514
CCAGACAGGTGAGAAAGTAACTCAGCCTCGATTA	0.811	0.252	-0.222	-0.131	0.452	-0.35	0.307	0.117	0.86	0.141
AGAAGGAGGGCACGCTGAGTTGATAGCAGAGTAG	4.39	4.02	0.794	0.398	0.378	1.16	0.294	0.766	-0.141	2.32
GATACAGAGTCAAGGCCAGAGTACGCGTATTGAT	-0.108	-0.0303	0.127	-0.418	-0.301	-0.285	-0.253	-0.181	-1.07	0.288
CCTTACGGGTCACGAGGTTACAGCACGACGAGCG	4.58	5.66	2.08	2.53	5.5	5	0.46	6.67	2.1	4.71
GCTATTAGTTGAAAAGGCAACCGAATGATTCTCG	-0.116	-0.52	0.324	0.295	1.02	-0.0791	0.363	0.226	0.557	0.109
CCGACTGGGGCAGAAAGGTTATCATACCATCCGG	1.78	1.73	-1.01	-1.06	0.664	0.873	0.149	1.85	-0.196	1.68
TCTTGTAGATCAGCAGGTCAAGAAAGCTGGCCAA	1.57	1.61	-0.677	-0.699	0.129	1.6	-0.4	2.18	-0.58	2.01
CGTCCAAGGTCATAGGAAGTCAGTGAAGACAGAT	3.11	3.4	0.667	-0.147	2.75	3.99	0.915	4.28	0.466	4.81
AGTCAAAGTTCAGGCCGAGGTAACGTAAAGCACG	-0.249	1.8	0.687	0.000554	2.4	3.17	1.77	3	0.163	4.4
GCTAGCAGGCCATTTGGGTCAGTCAATGACGGGC	1.4	1.05	-0.511	-1.16	-0.0651	-0.047	0.065	0.213	-1.59	1.12
ATCTCTCGGTAAAGATAGTTCAGTGAATGCAAAT	-0.304	0.216	0.814	0.624	1.08	0.754	0.572	0.965	1.32	0.868
ACTCAAAGTTCATCTAGGTAACGTAAGATATGCT	1.43	2.81	2.23	2.06	3.4	5.34	7.92	4.08	2.11	5.33
CCGAGTAGGTTATGGGACATTCAGGCAACGGTGA	3.53	2.6	-0.291	-0.241	1.11	-0.0515	0.264	0.315	0.595	0.813
ACGAGCAGGCCAAGTTTGGGTCACTCAAACAAAG	-0.114	0.246	-0.842	-0.922	0.235	0.69	-0.152	1.46	-0.613	1.54
ATCGAAAGGTCGACGAGGTGAGTAGACACCGTTT	0.417	2.09	0.633	0.273	1.49	2.93	0.455	3.91	0.813	3.89
AATACAGGGTCACTAGCCCAGAGTAGGTACGAAT	2.81	4.3	1.88	0.703	2.29	2.92	0.113	3.64	1.11	4.08
AGTCAAAGTTCAGGACGAGGTAACATAAAGCACG	-0.187	1.85	1.18	0.12	2.12	3.37	1.47	3.33	0.906	4.15
ATATGTAGGTTACACCCGGGTCATTCAGGCTATG	7.06	7.68	2.55	1.68	1.71	3.62	1.57	3.89	0.619	2.35
TCTAGTTGGTCAAAGGACACACACTCGAAATGCG	2.42	2.63	1.26	0.871	1.9	0.659	0.4	1.1	1.12	2.02
CCTCGGAGGACAACAGGAGGACAGAGCTGCCAGA	-0.583	-0.273	-0.847	-1.93	-0.324	-0.247	-0.0933	-0.0397	-0.0805	1.09
GCTCGGAGGAGAAGGTCAGAGCTTTGTCCGTAGA	-0.348	0.169	-0.938	-2.35	0.184	1.06	-1.02	1.58	-1	2.3
